Screening results: PubChem, several laboratories
Only some compounds are listed: those with a hit (about 2.2% of all), similar ones and a draw of the others.
Ba/F3 V617F tox = reduced viability of JAK2V617F-dependent Ba/F3 cells, primary screen, JAK2V617F inhibitor project, cell-based, Ba/F3 EpoR-JAK2V617F, luminescence; ATP luminescence; inhibition, % at 5.6 µM; 1.1% of 220,000 active; AID 1446, 2008;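 active means inhibition above the campaign mean plus 3 SD over all tested compounds, cut at about 24% in these data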;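 further: cytokine-independent growth of Ba/F3 cells driven by EpoR plus mutant JAK2; 0% = DMSO-treated cells and 100% = JAK inhibitor I control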
KLF5 inh = KLF5 expression inhibitors, primary screen, DLD-1 cells, luminescence; AID 1700, 2009; DLD-1 KLF5 promoter-luciferase reporter; inhibition, % at 5 µM; 0.23% of 290,000 active;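 active means inhibition above a per-plate limit of that plate's mean compound inhibition plus 3 SD, cut at about 60% in these data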;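 further: 0% = DMSO wells and 100% = LY294002 at 200 µM; higher means less KLF5 promoter-driven luciferase light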
APP 5UTR inh = inhibitors of APP translation via 5'UTR reporter, primary screen, APP 5'UTR luciferase, SH-SY5Y cells; SH-SY5Y APP 5'UTR-luciferase reporter, luminescence; 0.82% of 190,000 active; inhibition, % at 2 µM;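 active means inhibition above a set limit, derived from the sample mean plus 3 SD, cut at about 45% in these data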
BaF3 parental = parental Ba/F3 cell viability inhibition, counter-screen for JAK2V617F inhibitor project, murine pro-B, CellTiter-Glo luminescence; CellTiter-Glo ATP luminescence; inhibition, % at 5.6 µM; 1.1% of 220,000 active;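 active means inhibition above a per-campaign cutoff, the mean inhibition of all tested compounds plus 3 SD, cut at about 27% in these data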;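 further: 0% = DMSO wells and 100% = JAK Inhibitor I control wells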
IEC-6 tox = cytotoxicity in IEC-6 intestinal epithelial cells, primary screen, cytotoxicity control for KLF5 inhibitor project, cell-based, luminescence; IEC-6 cytotoxicity, luminescence viability; inhibition, % at 5 µM; 0.78% of 290,000 active; AID 1825, 2009; in the data active means inhibition above about 22%;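 further: 0% = plate median of test compound wells and 100% = cytotoxic reference compound wells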
aSyn UTR inh = MLPCN primary screen, SNCA 5' untranslated region; alpha-synuclein 5'UTR reporter, inhibitor activity; inhibition, % (tested at 7.5 µM); 0.82% of 300,000 active; AID 1813, 2009; in the data active means inhibition above about 60%;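 further: H4 neuroglioblastoma cells stably carrying SNCA 5'UTR luciferase fusion; 0% = DMSO wells and 100% = positive control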
* = called active by the depositor.

Screening COc1ccc(C(=O)/C=C2/C(=O)Nc3ccccc32)cc1 returned KLF5 inh -20, IEC-6 tox 2 and aSyn UTR inh -99.
COc1cccc(-c2cc(=O)c3cc(NC(=O)c4ccc(Cl)cc4)ccc3[nH]2)c1 was read as Ba/F3 V617F tox 1, KLF5 inh -10, APP 5UTR inh 78*, BaF3 parental 10, IEC-6 tox 4 and aSyn UTR inh -68.
`CC(C)C(=O)Nc1cccc(C(=O)N2CCCCC2C)c1` (stereo not given) gave Ba/F3 V617F tox 32*, KLF5 inh -8, APP 5UTR inh -17, BaF3 parental 49*, IEC-6 tox 1 and aSyn UTR inh 17.
CC(=O)Nc1ccc(S(=O)(=O)N(C)CCOCc2ccccc2)cc1 was read as Ba/F3 V617F tox 6, KLF5 inh 4, APP 5UTR inh 2, BaF3 parental 43*, IEC-6 tox 3 and aSyn UTR inh 14.
O=C1CC(=O)N(CCNc2ncc(C(F)(F)F)cc2Cl)C(=O)N1 was read as Ba/F3 V617F tox 0, KLF5 inh -11, APP 5UTR inh -9, BaF3 parental 1, IEC-6 tox -2 and aSyn UTR inh 7.
`O=C(NCc1ccc2c(c1)OCO2)c1cc([N+](=O)[O-])ccc1N1CCCCC1` gave Ba/F3 V617F tox 63*, KLF5 inh 48, APP 5UTR inh 79*, BaF3 parental 48*, IEC-6 tox 55* and aSyn UTR inh 28.
Screening Cc1cc(=O)[nH]c(N/N=C/c2cc(C)n(CC(F)(F)F)c2C)n1 returned Ba/F3 V617F tox 76*, KLF5 inh 12, BaF3 parental 32*, IEC-6 tox 0 and aSyn UTR inh -89.
O=C1/C(=C/c2ccccn2)COc2ccccc21 was read as Ba/F3 V617F tox -4, KLF5 inh -29, APP 5UTR inh 5, BaF3 parental -3, IEC-6 tox -8 and aSyn UTR inh -40.
Screening COc1ccc(-c2cc3nc(C)cc(N)n3n2)cc1 returned Ba/F3 V617F tox 21, KLF5 inh -21, APP 5UTR inh -147, BaF3 parental 22, IEC-6 tox 22* and aSyn UTR inh 45.
For CCOc1ccc(N/C(N)=N/c2nc(CSc3nnc(C)s3)cc(=O)[nH]2)cc1 the results were Ba/F3 V617F tox 3, KLF5 inh 6, BaF3 parental -4, IEC-6 tox 12 and aSyn UTR inh 84*.
`Cc1ccc(C(=O)/C=C\C(=O)c2ccc(C)cc2)cc1` gave Ba/F3 V617F tox -2, KLF5 inh -8, APP 5UTR inh 88*, BaF3 parental 3, IEC-6 tox -3 and aSyn UTR inh -63.
`CCOc1nc2ccccc2cc1C=O` gave Ba/F3 V617F tox 1, KLF5 inh -19, APP 5UTR inh 57*, BaF3 parental 6, IEC-6 tox -4 and aSyn UTR inh -9.
For CC(=O)Nc1cccc(NC(=O)CSc2ccc(-c3ccccn3)nn2)c1 the results were Ba/F3 V617F tox -2, KLF5 inh -18, APP 5UTR inh 0, BaF3 parental 2, IEC-6 tox 6 and aSyn UTR inh 52.
Screening COc1ccc(N2CCN(C(=O)COC(=O)COc3ccc(C#N)cc3)CC2)cc1 returned aSyn UTR inh 1.
`CC(CC(=O)N1CCN(c2ccccc2)CC1)S(=O)(=O)c1ccc2c(c1)NC(=O)CO2` (stereo not given) gave KLF5 inh 6, IEC-6 tox -1 and aSyn UTR inh -2.
Screening O=C(COc1ccc([N+](=O)[O-])cc1)NCc1cccnc1 returned Ba/F3 V617F tox 1, KLF5 inh -63, APP 5UTR inh -25, BaF3 parental 10, IEC-6 tox -2 and aSyn UTR inh -20.
CCCC(=O)N1CCN(c2ccc(NC(=O)c3ccc([N+](=O)[O-])o3)cc2Cl)CC1 was read as Ba/F3 V617F tox 94*, KLF5 inh -41, APP 5UTR inh 98*, BaF3 parental 82*, IEC-6 tox 0 and aSyn UTR inh -118.
CCCc1sc(N/N=C/c2ccccn2)nc1-c1ccc(Br)cc1 was read as Ba/F3 V617F tox 5, KLF5 inh -1, APP 5UTR inh -104, BaF3 parental 13, IEC-6 tox 2 and aSyn UTR inh 82*.
Cc1cccc2c(C(=O)N3CCCCC3)cc(-c3ccccc3)nc12 was read as KLF5 inh -23, IEC-6 tox -3 and aSyn UTR inh 11.
For CCCC1=[N+](CC(=O)c2ccccc2)CCn2c(C)ccc21 the results were Ba/F3 V617F tox 32*, KLF5 inh -9, APP 5UTR inh -4, BaF3 parental 27*, IEC-6 tox 6 and aSyn UTR inh -74.
Screening COc1cnc(-c2ccccn2)nc1N(C)c1ccccc1 returned KLF5 inh -43, IEC-6 tox 15 and aSyn UTR inh 89*.
`O=C(Nc1ccccn1)c1cc2ccccc2o1` gave Ba/F3 V617F tox 0, KLF5 inh -34, APP 5UTR inh -86, BaF3 parental 7, IEC-6 tox 6 and aSyn UTR inh 42.
`Clc1ccc2nc(-c3ccccn3)c(Nc3ccc4c(c3)OCO4)n2c1` gave Ba/F3 V617F tox 0, KLF5 inh -4, APP 5UTR inh 46*, BaF3 parental 5, IEC-6 tox 0 and aSyn UTR inh -47.
Screening COc1cccc(C(=O)Oc2ccc(/C=N/Nc3ccc(C(=O)O)cc3)cc2OC)c1 returned KLF5 inh -58, IEC-6 tox 2 and aSyn UTR inh -56.
For C=CCn1c(SCC(=O)Nc2cc(C)on2)nc2c([nH]c3ccccc32)c1=O the results were KLF5 inh 6, IEC-6 tox 1 and aSyn UTR inh 9.
CCCCCCCCSc1nnc(-c2ccc(OC)cc2)o1 was read as Ba/F3 V617F tox 0, KLF5 inh -7, APP 5UTR inh 5, BaF3 parental 1, IEC-6 tox -3 and aSyn UTR inh 111*.
O=C(c1nn2c(C(F)(F)F)cc(-c3cccs3)nc2c1Br)N1CCCc2ccccc21 was read as Ba/F3 V617F tox 1, KLF5 inh -16, APP 5UTR inh -12, BaF3 parental 7, IEC-6 tox 0 and aSyn UTR inh 82*.
For COc1cc(NC(=O)C2=C(C)OCCS2)c(Cl)cc1C(=O)NCCN(C)C the results were KLF5 inh -33, IEC-6 tox 4 and aSyn UTR inh -18.
Screening Cc1ccc(S(=O)(=O)Nc2cccc(C(=O)NCC3CCCO3)c2)cc1F (stereo not given) returned aSyn UTR inh 12.
CN(C)N1C(N)=C(C#N)C(c2ccc(Br)cc2)C2=C1CC(C)(C)CC2=O (stereo not given) was read as KLF5 inh -7, IEC-6 tox -4 and aSyn UTR inh 3.
For Oc1c(N=NC(=S)Nc2ccccc2F)c2ccccc2n1Cc1ccccc1F the results were Ba/F3 V617F tox 1, KLF5 inh -6, APP 5UTR inh 13, BaF3 parental 5, IEC-6 tox 0 and aSyn UTR inh 87*.
